# Bioassay records as filed in PubChem.
# The sample as a whole holds a higher share of hits than the screen did.
# EZH2 inh: EZH2/PRC2 methyltransferase inhibitors, primary screen, biochemical, DELFIA time-resolved fluorescence, single point. Histone-lysine N-methyltransferase EZH2 (Homo sapiens), Q15910. PRC2 H3K27 methylation, DELFIA TRF, 1 h. inhibition, % at 12.5 µM. hit rate 0.35% among 57,000. AID 651548, 2012;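 active = mean inhibition of replicates at least 50% and every single replicate also reaching 50%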;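 also: dimethyl H3K27 on biotinylated H3 21-44 peptide detected by antibody; plate controls were median neutral control wells for no effect and median positive control wells for full effect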
# Target sequence (Q15910 whole entry, looked up): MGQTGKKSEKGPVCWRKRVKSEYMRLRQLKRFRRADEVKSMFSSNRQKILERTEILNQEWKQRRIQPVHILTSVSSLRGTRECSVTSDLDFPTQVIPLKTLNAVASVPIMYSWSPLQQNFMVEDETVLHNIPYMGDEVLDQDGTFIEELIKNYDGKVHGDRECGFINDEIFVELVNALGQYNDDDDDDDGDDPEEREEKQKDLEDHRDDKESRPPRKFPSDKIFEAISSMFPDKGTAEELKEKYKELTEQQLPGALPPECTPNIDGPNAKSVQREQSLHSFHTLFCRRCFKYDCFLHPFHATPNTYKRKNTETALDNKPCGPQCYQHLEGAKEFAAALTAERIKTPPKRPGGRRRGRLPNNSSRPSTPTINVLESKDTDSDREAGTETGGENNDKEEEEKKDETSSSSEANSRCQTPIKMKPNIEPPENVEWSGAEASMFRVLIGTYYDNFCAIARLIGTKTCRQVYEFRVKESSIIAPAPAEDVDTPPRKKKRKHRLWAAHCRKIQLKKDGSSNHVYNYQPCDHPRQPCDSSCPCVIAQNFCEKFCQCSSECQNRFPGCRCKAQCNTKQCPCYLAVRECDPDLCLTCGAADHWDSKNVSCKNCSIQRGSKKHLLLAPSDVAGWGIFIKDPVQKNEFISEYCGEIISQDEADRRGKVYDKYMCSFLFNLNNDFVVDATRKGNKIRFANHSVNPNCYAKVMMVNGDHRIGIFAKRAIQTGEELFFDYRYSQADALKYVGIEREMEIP
# * marks the source's active call; other numbers are inactive results.
SMILES,EZH2 inh
CCOc1ccccc1-c1nc(SCC(=O)Nc2sc3c(c2C#N)CCCC3)n[nH]1,-27
Cc1sc2ncnc(SCC(=O)NCc3ccccc3)c2c1C,-14
CCCCC/C=C\C/C=C\C/C=C\C/C=C\CCCCCC(=O)O,12
COc1ccc(CN2C[C@@H](C)[C@H](OC)CN(C)C(=O)c3ccc(NC(=O)C4CC4)cc3OC[C@H]2C)cc1,-8
CC(C)OC(=O)C(C)Sc1ncnc2scc(-c3ccc(Br)cc3)c12 (stereo not drawn),31
CCN(CC)CCNc1ncnc2scc(-c3ccc(F)cc3)c12,-11
O=C(CCCCC(=O)N/N=C/c1cccc(O)c1O)NO,4
CC(=O)N(Cc1ccc(C(C)C)cc1)c1ccc2oc(-c3ccccc3)nc2c1,58*
O=C(Cc1ccccc1[N+](=O)[O-])Nc1ccccc1C(=O)NC1CCCCC1,-10
C[C@@H]1O[C@@H](Oc2ccc(C3Oc4cc(O)cc(O)c4C(=O)C3O)cc2O)[C@H](O)[C@H](O)[C@H]1O (stereo partly drawn),97*
O=C(COc1ccccc1)Nc1ccc2oc(-c3cccc(Cl)c3)nc2c1,1
O=C(N[C@@H]1CC[C@H](CCNC(=O)C2CCOCC2)O[C@H]1CO)c1ccncc1,-3
C[C@H](CO)N1C[C@H](C)[C@@H](CN(C)Cc2ccccc2)Oc2ccc(NS(=O)(=O)c3cccs3)cc2C1=O,8
COC(=O)c1ccc(C2C(C(=O)c3ccco3)C(=O)C(=O)N2Cc2ccco2)cc1 (stereo not drawn),-7
COc1cc([C@H]2OC[C@H]3[C@@H]2CO[C@@H]3c2ccc(O)c(OC)c2)ccc1O,80*
O=C(CCCCCCC(=O)Nc1ccccc1O)N/N=C/c1ccc(O)c(O)c1,-27
C[C@@H]1O[C@@H](OC[C@H]2O[C@@H](Oc3ccc(O)cc3)[C@H](O)[C@@H](OC(=O)c3ccc(O)cc3)[C@@H]2O)[C@H](O)[C@H](O)[C@H]1O,38
CCc1nc(SCC(=O)Nc2ccc(Br)cc2)n[nH]1,15
O=C(CSc1nc2ccccc2c(=O)[nH]1)Nc1ccc(Br)c(Cl)c1,55*
O=C(C[C@H]1C[C@@H]2c3cc(NC(=O)C4CCC4)ccc3O[C@@H]2[C@H](CO)O1)NCC1CC1,-13
N#Cc1c(NC(=O)COc2ccc3c(-c4ccccc4)cc(=O)oc3c2)sc2c1CCC2,4
Cc1cc(Cl)ccc1NC(=O)CSc1nnc(-c2ccc(Br)cc2)n1C,19
COc1ccc2c(=O)ccoc2c1,8
C=CCNC(=O)[C@H]1[C@@H]2C(=O)O[C@@H](c3ccccc3)[C@@H](c3ccccc3)N2[C@@H](c2ccccc2OCCO)[C@]12C(=O)Nc1ccc(C#Cc3ccc(OC)cc3)cc12,-19
O=C(O)CCCCCCC(=O)N/N=C/c1ccc(N(c2ccccc2)c2ccccc2)cc1,63*
SMILES,EZH2 inh
N#Cc1c(-c2ccccc2)nc(SCC(=O)N(c2ccccc2)c2ccccc2)[nH]c1=O,52*
C/C=C/c1ccc2c(c1)O[C@H](CN(C)C(=O)c1ccccc1F)[C@@H](C)CN([C@@H](C)CO)S2(=O)=O,-2
C[C@@H]1CN([C@@H](C)CO)C(=O)c2cc(C#Cc3ccncc3)cnc2O[C@@H]1CN(C)CC1CCOCC1,14
CO[C@H]1CN(C)C(=O)c2cc(NC(=O)C3CC3)ccc2OC[C@H](C)N(C(=O)c2ccccn2)C[C@@H]1C,0
COc1ccc(Cl)cc1N(CC(=O)Nc1cc(Cl)ccc1C)S(C)(=O)=O,1
C/C=C/[C@@H](CCn1cc(CCO)nn1)[Si](C)(C)c1ccc(OC)cc1,13
C[C@@H]1CN([C@@H](C)CO)C(=O)c2cccc(NC(=O)CCCCCC(=O)Nc3ccccc3N)c2O[C@@H]1CN(C)Cc1ccc(Oc2ccccc2)cc1,-6
C/C=C/c1ccc2c(c1)O[C@@H](CN(C)CC1CC1)[C@@H](C)CN([C@H](C)CO)S2(=O)=O,-7
CC(=O)CCC1C2C(O)C(C(C)C)C(OC(=O)/C=C/c3ccccc3)CC12C (stereo not drawn),-26
COc1ccc(CCNS(=O)(=O)c2cc(C)ccc2OC)cc1,-1
C[C@@H]1CC[C@@]23CCC4(C)[C@@](C=CC5[C@@]6(C)CC[C@H](O)C(C)(C)C6CC[C@]54C)(OC2=O)C3[C@H]1C (stereo partly drawn),3
Cc1nn(-c2ccccc2)cc1C1C=C(c2ccc(Cl)cc2)N=C2SCC(=O)N21 (stereo not drawn),-4
O=C(O)CCCCCCC(=O)Nc1ccc(C2CC(CSc3nc(-c4ccccc4)c(-c4ccccc4)o3)OC(c3ccccc3)O2)cc1 (stereo not drawn),92*
CC(C)NC(=O)N[C@H]1CC[C@H](CCNC(=O)C2CCCC2)O[C@@H]1CO,-4
O=C(CCCCCC(=O)N/N=C/c1ccccc1)NO,-76
COc1cc(C2OC[C@@H]3[C@@H](c4cc(OC)c(O)c(OC)c4)OC[C@H]23)cc(OC)c1O (stereo partly drawn),-27
CCOc1ccc(NC(=S)Nc2sc3c(c2C(=O)OC)CCC3)c([N+](=O)[O-])c1,39
CC(C)NC(=O)Nc1ccc2c(c1)C(=O)N([C@@H](C)CO)C[C@@H](C)[C@@H](CN(C)Cc1ccccc1)O2,0
C[C@@H]1CN([C@@H](C)CO)S(=O)(=O)c2ccc(C3=CCCCC3)cc2O[C@H]1CN(C)Cc1cccc(C(=O)O)c1,56*
COc1ccc(C#Cc2ccc3c(c2)[C@]2(C(=O)N3)[C@H](c3ccccc3OCCO)N3[C@H](c4ccccc4)[C@H](c4ccccc4)OC(=O)[C@H]3[C@@H]2C(=O)O)cc1,59*
CCOC(=O)c1sc2ncn(CC(=O)Nc3ccc(OC)cc3)c(=O)c2c1C,-1
Cc1sc2c(c1C)-c1nc(SCC(=O)C(C)(C)C)ncc1S(=O)(=O)N2C,17
O=C(CCCN1C(=O)c2ccccc2C1=O)Nc1ccc(Cl)c(C(F)(F)F)c1,13
